# In PubChem BioAssay (NCI):
# Where “and” joins values, the source holds several entries; their conditions need not be identical. Equal entries are not always repeated. This is part of a sample that, as a whole, favours compounds with a hit. Of some 83,000 tested, about 20% had one in any assay.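 The test compound was applied at a single concentration to cells in 96-well plates for 48 hours, and percent growth was recorded.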 Calls of active or inactive are those of the source. Rule for the calls: active = growth percent below 10; inactive = the rest.
# How the values were obtained:
# Test in all cases: NCI-60 one-dose screen, 48 h (100 = growth as untreated, 0 = no growth, -100 = all killed)
# T-47D breast = tested on: T-47D breast
# BT-549 breast = tested on: BT-549 breast
# MDA-MB-435 melanoma = tested on: MDA-MB-435 melanoma
# SW-620 colon = tested on: SW-620 colon
# MCF7 breast = tested on: MCF7 breast
# HCT-116 colon = tested on: HCT-116 colon
# HCC-2998 colon = tested on: HCC-2998 colon
# KM12 colon = tested on: KM12 colon
structure (smiles),measurement,setting,value
CC[C@]12CN3CCc4c([nH]c5ccccc45)[C@@](C(=O)OC)(c4cc5c(cc4OC)N(C)[C@H]4[C@@](O)(C(=O)OC)[C@H](OC(C)=O)[C@]6(CC)C=CCN7CC[C@]54[C@@H]76)CC(C3)[C@H]1O2 (some centres undefined),growth,T-47D breast; 10 µM unless noted,54.8% (inactive)
same,growth,BT-549 breast; 10 µM unless noted,-26% (active)
same,growth,MDA-MB-435 melanoma; 10 µM unless noted,-43.8% (active)
same,growth,SW-620 colon; 10 µM unless noted,17.1% (inactive)
same,growth,MCF7 breast; 10 µM,15.7% (inactive)
same,growth,MCF7 breast; 100 µM,35.1% (inactive) and -19% (active)
same,growth,HCT-116 colon; 10 µM unless noted,0.479% (active)
same,growth,HCC-2998 colon; 10 µM unless noted,-14.6% (active)
same,growth,KM12 colon; 10 µM unless noted,-17.6% (active)
COc1ccc(C/C(C)=C(\c2ccc(O)cc2)c2ccc(OCCCN(C)C)cc2)cc1,growth,T-47D breast; 10 µM unless noted,72.6% (inactive)
same,growth,BT-549 breast; 10 µM unless noted,108% (inactive)
same,growth,MDA-MB-435 melanoma; 10 µM unless noted,101% (inactive)
same,growth,SW-620 colon; 10 µM unless noted,95.2% (inactive)
same,growth,MCF7 breast; 10 µM unless noted,41.1% (inactive)
same,growth,HCT-116 colon; 10 µM unless noted,80.8% (inactive)
same,growth,HCC-2998 colon; 10 µM unless noted,104% (inactive)
same,growth,KM12 colon; 10 µM unless noted,93% (inactive)
CC(=O)/C=C/c1ccc(N(CCO)Cc2ccc(C(C)(C)C)cc2)cc1,growth,T-47D breast; 10 µM,60.2% (inactive)
same,growth,T-47D breast; 100 µM,-83.2% (active)
same,growth,BT-549 breast; 10 µM,79% (inactive)
same,growth,BT-549 breast; 100 µM,-88.9% (active)
same,growth,MDA-MB-435 melanoma; 10 µM,80.7% (inactive)
same,growth,MDA-MB-435 melanoma; 100 µM,-94.4% (active)
same,growth,SW-620 colon; 10 µM,83.9% (inactive)
same,growth,SW-620 colon; 100 µM,-91.8% (active)
same,growth,MCF7 breast; 10 µM,62.9% (inactive)
same,growth,MCF7 breast; 100 µM,-55.4% (active)
same,growth,HCT-116 colon; 10 µM,67.2% (inactive)
same,growth,HCT-116 colon; 100 µM,-98.1% (active)
same,growth,HCC-2998 colon; 10 µM,86.7% (inactive)
same,growth,HCC-2998 colon; 100 µM,-89.2% (active)
same,growth,KM12 colon; 10 µM,81.2% (inactive)
same,growth,KM12 colon; 100 µM,-78.2% (active)
CN(C)CCNc1ncc(F)c(-c2cnc3cc(-c4cnn(C)c4)ccn23)n1,growth,T-47D breast; 0.005 µM,110% (inactive)
same,growth,T-47D breast; 30 µM,81.7% (inactive)
same,growth,BT-549 breast; 0.005 µM,97.8% (inactive)
same,growth,BT-549 breast; 30 µM,69.4% (inactive)
same,growth,MDA-MB-435 melanoma; 0.005 µM,101% (inactive)
same,growth,MDA-MB-435 melanoma; 30 µM,43.1% (inactive)
same,growth,SW-620 colon; 0.005 µM,103% (inactive)
same,growth,SW-620 colon; 30 µM,25.7% (inactive)
same,growth,MCF7 breast; 0.005 µM,93.9% (inactive)
same,growth,MCF7 breast; 30 µM,49.5% (inactive)
same,growth,HCT-116 colon; 0.005 µM,100% (inactive)
same,growth,HCT-116 colon; 30 µM,24.3% (inactive)
same,growth,HCC-2998 colon; 0.005 µM,116% (inactive)
same,growth,HCC-2998 colon; 30 µM,54.5% (inactive)
same,growth,KM12 colon; 0.005 µM,87.8% (inactive)
same,growth,KM12 colon; 30 µM,10.7% (inactive)
